The whole screen tested about 400,000 compounds, of which about 2,100 (0.53%) were called active. Inconclusive results (about 14%) are left out. How the calls were made is not given here. What follows is part of a selection rich in actives, with near analogues and random picks from the rest.
biological target: Ataxin-2 (Homo sapiens) (UniProt Q99700); assay: qHTS for Inhibitors of ATXN expression.; format: functional
Sequence (Q99700 whole entry): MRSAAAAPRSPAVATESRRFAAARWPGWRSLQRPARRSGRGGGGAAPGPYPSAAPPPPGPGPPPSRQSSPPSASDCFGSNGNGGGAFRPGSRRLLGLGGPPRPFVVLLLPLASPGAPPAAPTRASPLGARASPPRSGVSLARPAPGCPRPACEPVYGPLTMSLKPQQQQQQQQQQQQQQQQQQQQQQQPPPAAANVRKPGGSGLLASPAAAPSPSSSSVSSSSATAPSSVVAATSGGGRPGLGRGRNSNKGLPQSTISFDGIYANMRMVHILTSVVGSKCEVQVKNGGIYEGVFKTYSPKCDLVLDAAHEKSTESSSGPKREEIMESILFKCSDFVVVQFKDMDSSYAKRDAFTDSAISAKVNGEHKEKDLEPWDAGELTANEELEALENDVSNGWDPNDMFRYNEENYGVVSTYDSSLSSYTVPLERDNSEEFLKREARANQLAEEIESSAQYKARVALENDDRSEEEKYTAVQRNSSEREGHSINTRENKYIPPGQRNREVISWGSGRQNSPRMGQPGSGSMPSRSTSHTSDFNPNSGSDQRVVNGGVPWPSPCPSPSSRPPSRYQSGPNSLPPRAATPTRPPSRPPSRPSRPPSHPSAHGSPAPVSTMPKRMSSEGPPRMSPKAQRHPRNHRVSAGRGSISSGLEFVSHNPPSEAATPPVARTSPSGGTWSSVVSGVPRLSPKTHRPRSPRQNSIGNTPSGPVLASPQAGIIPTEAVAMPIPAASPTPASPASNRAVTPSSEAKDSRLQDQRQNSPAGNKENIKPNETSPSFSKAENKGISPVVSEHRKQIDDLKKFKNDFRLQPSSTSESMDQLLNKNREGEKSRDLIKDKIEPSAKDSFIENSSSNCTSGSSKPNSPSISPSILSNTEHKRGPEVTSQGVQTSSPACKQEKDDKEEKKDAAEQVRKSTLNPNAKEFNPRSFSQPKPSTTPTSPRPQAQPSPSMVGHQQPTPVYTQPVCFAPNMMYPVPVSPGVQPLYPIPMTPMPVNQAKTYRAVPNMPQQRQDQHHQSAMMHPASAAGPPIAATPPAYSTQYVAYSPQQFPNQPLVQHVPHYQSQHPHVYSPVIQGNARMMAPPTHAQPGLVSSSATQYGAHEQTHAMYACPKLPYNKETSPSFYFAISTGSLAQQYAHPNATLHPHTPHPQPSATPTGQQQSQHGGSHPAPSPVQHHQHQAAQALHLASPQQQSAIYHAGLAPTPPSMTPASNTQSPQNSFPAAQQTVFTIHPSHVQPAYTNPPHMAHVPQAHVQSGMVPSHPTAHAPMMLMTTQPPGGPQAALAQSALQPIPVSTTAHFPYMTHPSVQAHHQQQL

Compound | Potency
C=C1C(=O)[C@]23C[C@H]1CC[C@H]2[C@]1(C)[C@@H](OC(C)=O)CC[C@@](C)(C(=O)O)[C@H]1C[C@@H]3O | 11.2 µM (active)
COc1ccc(OC)c(C2c3c(-c4ccc(Br)cc4)n[nH]c3C(=O)N2c2ccc(Cl)cc2)c1 (stereo not drawn) | 39.8 µM (active)
COc1cc(C(CCN2CCCC(C)C2)c2c(OC)cc(OC)c3c(-c4ccccc4)cc(=O)oc23)cc(OC)c1OC (stereo not drawn) | 31.6 µM (active)
O=C(/C(=C/c1ccc(Cl)cc1)c1nc2ccccc2[nH]1)c1ccccc1 | 39.8 µM (active)
Cc1ccc(S(=O)(=O)Nc2ccc3c(c2)CC(=O)N([C@H](C)CO)C[C@H](C)[C@H](CN(C)Cc2ccc4c(c2)OCO4)O3)cc1 | 35.5 µM (active)
COc1ccc(-n2c(=O)/c(=C\c3cccs3)s/c2=C(/C#N)C(=O)NCCN2CCOCC2)cc1 | inactive
COc1cccc(N/C(SC)=C(/C#N)C(=O)NCc2cccs2)c1 | inactive
CCCOc1ccccc1C1C(C(=O)OC)=CN(C(C)C)C=C1C(=O)OC | inactive
O=C(C=Cc1ccccn1)c1ccccc1O | 39.8 µM (active)
O=C(NCCOC(=O)c1ccccc1)c1ccccc1 | inactive
CCCCn1c(N)c(N(CC)C(=O)c2cc(OC)cc(OC)c2)c(=O)[nH]c1=O | inactive
Brc1ccc2nc(-c3cccs3)c(NCC3CCCO3)n2c1 (stereo not drawn) | inactive
CCn1c2ccccc2c2cc(CNCc3ccc(OC)cc3OC)ccc21 | 42.3 µM (active)
CO/N=C(\Cn1ncc(N2CCOCC2)c(Br)c1=O)c1ccc(Cl)cc1 | inactive
CC1CCc2c(sc3ncn(CC(=O)N4CCCCC4)c(=O)c23)C1 (stereo not drawn) | inactive
Cc1ccc(N(C)C(CNS(=O)(=O)c2ccccc2)c2ccccc2)cc1 (stereo not drawn) | 25.1 µM (active)
O=C(CCl)NNc1nc(-c2ccccc2)c2cc(Cl)ccc2n1 | 1.58 µM (active)
Oc1ccc2c(c1)OCC1(O)Cc3cc(O)c(O)cc3C21 (stereo not drawn) | 39.8 µM (active)
CC(=O)Oc1c(Cl)cc(Cl)cc1/C=C/c1ccc2ccccc2n1 | inactive
Cc1ccsc1C(=O)Nc1ccc(O)c(-c2nc3ccccc3s2)c1 | inactive
CSc1c(C#N)c(O)nc2c1CCc1ccccc1-2 | inactive
C=CC[C@H](CC(=O)N(CCO)Cc1ccccc1)C(=O)N[C@@H](COC(=O)[C@@H](CC=C)CC(=O)OC(C)(C)C)Cc1c[nH]c2ccccc12 | 25.1 µM (active)
Cc1ccccc1N1CCN(C2CCCN(C(=O)CSc3ccccn3)C2)CC1 (stereo not drawn) | inactive
CCCN1CNc2c(c(=O)[nH]c(=S)n2CCc2ccccc2)C1 | inactive
Oc1ccc(-c2cnc3ccccc3n2)cc1 | inactive
N#C/C(=C\c1ccc(-c2ccccc2C(=O)O)o1)c1nc2ccccc2[nH]1 | inactive

Compound | Potency
COCCN(CCOC)C(=O)CSc1ccc(S(=O)(=O)N2CCN(C)CC2)cn1 | inactive
Cc1ccc(C)c(OC(=O)c2cccnc2)c1 | inactive
Cc1ccc2sc(N(CCCN(C)C)C(=O)CCS(=O)(=O)c3ccccc3)nc2c1C | 22.4 µM (active)
Cc1ccc([N+](=O)[O-])cc1N/C=C1\CCCCC1=O | inactive
C=CCOc1c(Br)cc(CNCCCN2CCOCC2)cc1OC | inactive
Cc1c(N=C2N=C(NC(=O)Nc3ccc(Cl)cc3)c3ccccc32)c(=O)n(-c2ccccc2)n1C | inactive
CN(C1CCCCC1)S(=O)(=O)c1ccc(SCC(=O)C(C)(C)C)nc1 | inactive
CCCC(=O)NC1=C(Cl)C(=O)c2ccccc2C1=O | inactive
O=C(OCc1ccc(O)cc1)c1c(-c2ccsc2)oc2ccc(N3CCOCC3)cc12 | inactive
COc1ccc(/C=N/NC(=O)c2sccc2C)c2ccccc12 | inactive
COc1ccc2c(c1)CCCC21SC(NC(C)=O)=NN1C(C)=O (stereo not drawn) | inactive
CCN1CCCC1CNC(=O)c1ccc2c(c1)NC(=O)/C(=C\c1ccc(OC)c(OC)c1)S2 (stereo not drawn) | 31.6 µM (active)
O=S1(=O)C=C(Sc2nc3cc(Cl)ccc3o2)c2ccccc21 | 10 µM (active)
CC(=O)c1sc(N/N=C/c2ccc(C(C)C)cc2)nc1C | inactive
COc1cccc(-c2ccc3c(N)c(C(=O)Nc4cc(C(F)(F)F)ccc4OC)sc3n2)c1 | inactive
O=C1OCCN1C(=O)[C@H]1[C@H](c2ccccc2)C(c2ccc(F)cc2)=NN1c1ccc(Br)cc1 | inactive
O=C1C=CC(=O)N1CCCCCCN1C(=O)C=CC1=O | 25.1 µM (active)
COc1ccc(N2CCN(c3cc(C)c4cccc(C)c4n3)CC2)cc1 | inactive
Cc1cc2oc(=O)cc(CN3CCOCC3)c2cc1Cl | inactive
O=C(N[C@@H](Cc1ccccc1)C(=O)OCc1ccccc1)c1ccco1 | inactive
CN(C)c1ccc(/C=C/C=N/Nc2nc(N3CCOCC3)nc(N3CCOCC3)n2)cc1 | inactive
O=C(Cc1ccccc1)NCc1nnc(S)n1-c1ccc(Br)cc1 | inactive
O=C(N/N=C/c1ccsc1)C1CC1 | inactive
COc1ccccc1[C@@H]1C(c2ccc(F)cc2)=NN(c2ccccc2)[C@H]1C(=O)N1CCOC1=O | inactive
COc1ccc(-c2noc(CSc3nnc(Cc4ccccc4)n3-c3cccc(C)c3)n2)cc1 | 39.8 µM (active)
Cc1ccc(N=C(S)NCCc2c[nH]c3ccccc23)c(C)c1 | inactive

Compound | Potency
COc1cc2sc3cc(NCCCN4CCOCC4)ccc3c(=O)c2cc1OC | inactive
CC1CCC(NC(=O)CN2C(=O)C3CC=CCC3C2=O)CC1 (stereo not drawn) | inactive
Cc1ccc(S(=O)(=O)N[C@@H](Cc2ccccc2)C(=O)N2CCC[C@@H]2C(=O)O)cc1 | inactive
CCCCN(C(=O)CSc1nnc2ccccn12)c1c(N)n(Cc2ccccc2)c(=O)[nH]c1=O | inactive
CC1CC1C(=O)OCC(=O)c1c(N)n(C)c(=O)n(C)c1=O (stereo not drawn) | inactive
CC(C)(C)C(=O)NC(=S)Nc1ccc(C(F)(F)F)cc1 | inactive
O=C(O)c1ccccc1Cc1nc(O)c2ccc(Cl)cc2n1 | inactive
COc1ccc(C2=CC(c3ccccc3Cl)n3nc(-c4ccc(C)cc4)nc3N2)cc1 (stereo not drawn) | inactive
COc1c2c(c3c(c1OC)c(=O)c1ccccc1n3C)OCO2 | inactive
CC(C)c1cccc(-c2csc(C(O)c3ccc(F)c(F)c3)n2)c1 (stereo not drawn) | 39.8 µM (active)
COc1ccc(Oc2ccc(/C=C/C(=O)c3cccc(OC)c3)cc2[N+](=O)[O-])cc1 | 39.8 µM (active)
O=c1oc2cc(O)ccc2cc1-c1ccc(F)cc1 | inactive
S=C(NCc1ccccc1)N/N=C/c1cccs1 | inactive
O=[N+]([O-])c1cccc(Nc2c3ccccc3nc3ccccc23)c1 | inactive
CCOC(=O)CN1N=C(c2ccc(Cl)cc2)CCC1=O | inactive
COc1ccc(NC(=O)CSc2c3c(nc4cc(Cl)ccc24)CCCC3)cc1OC | 31.6 µM (active)
C/C(CCCO)=N/Nc1ccc([N+](=O)[O-])cc1[N+](=O)[O-] | inactive
O=S(=O)(N/N=C1\CCCc2ccccc21)c1ccccc1 | inactive
CCc1cc2c(COC(=O)CCNS(=O)(=O)c3cccc(C(F)(F)F)c3)cc(=O)oc2cc1O | inactive
CN(C)Cc1csc(NC(=O)Nc2ccccc2Oc2ccccc2)n1 | 25.1 µM (active)
COc1ccc(Cl)cc1NC(=O)COC(=O)c1ccc(C)o1 | inactive
O=C(c1ccc(F)cc1)C1CCN(S(=O)(=O)c2ccccc2)CC1 | inactive
Cc1nc(N/C(N)=N/C(=O)NC2CCCCC2)nc2ccccc12 | 20 µM (active)
COc1cc(C2C=C(c3cccs3)Nc3ncnn32)cc(OC)c1OC (stereo not drawn) | inactive
CCC/C=C/c1ccc(CN2C(C(C)C)C(=O)N(Cc3cn(CCC4OCCCO4)nn3)CCS2(=O)=O)cc1 (stereo not drawn) | 22.4 µM (active)
CCOC(=O)COc1nc(-c2ccco2)cc(-c2ccco2)c1C#N | inactive

Compound | Potency
COCCN(CCOC)Cc1c(O)ccc2c1O/C(=C\c1ccc(C)o1)C2=O | inactive
Cc1cc(O)c(C(=O)/C=C/c2ccccc2)c(=O)o1 | inactive
Cn1c(=O)c2c(nc(Sc3ncnn3CC(=O)N3CCOCC3)n2C)n(C)c1=O | inactive
Cc1ccc(NC(=O)CCS(=O)(=O)c2ccccc2)cc1S(=O)(=O)N1CCOCC1 | inactive
CCCCC[C@@H](C)N1C[C@@H](COCc2ccccc2)Oc2cc(N3CC[C@@H](O)C3)ccc2S1(=O)=O | 25.1 µM (active)
CC(=O)c1cc2c(C)cc(=O)oc2cc1O | inactive
CN(CCO)c1nc(NCc2ccccc2)c2cnn(C)c2n1 | inactive
CN(C)CCN=c1cc(-c2ccccc2)oc2ccc(Cl)cc12 | inactive
CC1(C)C([N+](=O)[O-])C(c2ccc(F)cc2)NC(c2ccc(F)cc2)C1[N+](=O)[O-] (stereo not drawn) | inactive
CC(=O)Nc1ccc(/C(C)=N/Nc2nc(Nc3ccccc3)nc(N3CCOCC3)n2)cc1 | inactive
COc1ccc(C2CC(c3ccccc3)=NN2c2ccc(S(N)(=O)=O)cc2)cc1 (stereo not drawn) | inactive
CCC(c1nnnn1Cc1ccco1)N(CCc1ccccc1)Cc1cc2cc(C)ccc2nc1O (stereo not drawn) | 39.8 µM (active)
CC1=CC2C(C(O)CC3(C)C2CC(C)C32OCOC23COCO3)C2(C)CC(C=O)=C(O)C=C12 (stereo not drawn) | 15 µM (active)
Cc1ccc(C)c(NC(=O)c2ccc3c(=O)n4c(nc3c2)CCC4)c1 | inactive
Cc1ccc(C2N(C)C(=O)c3ccccc3N2C)cc1 (stereo not drawn) | inactive
COC(=O)CCS(=O)(=O)c1nc(-c2ccccc2)cc(C(F)(F)F)n1 | 39.8 µM (active)
COCCN(CCOC)C(=O)c1cc2c(=O)n3ccccc3nc2s1 | inactive
Cn1c(C(=O)N2CCc3ccccc3C2)cc2c(=O)n3ccccc3nc21 | inactive
Nc1c(-c2ccc3c(c2)OCCO3)oc2ccccc2c1=O | inactive
COc1ccccc1NC(=O)C(C)Sc1nccn1C (stereo not drawn) | inactive
CCOC(=O)C1=C(C)N=c2s/c(=C/c3ccc(OCC(=O)O)c(OC)c3)c(=O)n2C1c1ccc(Cl)cc1 (stereo not drawn) | inactive
O=[N+]([O-])c1cc(S(=O)(=O)N2CCCCCC2)ccc1F | 35.5 µM (active)
Cn1cc(C(=O)N/N=C/C(Br)=C/c2ccccc2)ccc1=O | 15.8 µM (active)
CCOc1ccccc1N(CC)C(=O)Cn1ncc2c1-c1ccccc1OC2 | 39.8 µM (active)
CCN(CC)c1ccc(/C=N/NC(=S)NCc2ccc(OC)cc2)cc1 | inactive
